High-throughput results as filed in PubChem BioAssay.
Sampled rows, rich in hits. Any-hit rate of the full collection: about 13%.
USP28 inh = blocks human USP28 ubiquitin-rhodamine cleavage; purified USP28, Ub-rhodamine cleavage fluorescence, 30 min; inhibition, % at 25 µM; Q96RU2; actives 3% (n = 47,000)
USP10 block = human USP10 deubiquitinase inhibition | actives 1.1% (n = 47,000) | purified USP10, Ub-rhodamine fluorescence, 60 min | inhibition, % at 20 µM | AID 1645856 | Q14694
Target sequence (Q14694 whole entry, looked up): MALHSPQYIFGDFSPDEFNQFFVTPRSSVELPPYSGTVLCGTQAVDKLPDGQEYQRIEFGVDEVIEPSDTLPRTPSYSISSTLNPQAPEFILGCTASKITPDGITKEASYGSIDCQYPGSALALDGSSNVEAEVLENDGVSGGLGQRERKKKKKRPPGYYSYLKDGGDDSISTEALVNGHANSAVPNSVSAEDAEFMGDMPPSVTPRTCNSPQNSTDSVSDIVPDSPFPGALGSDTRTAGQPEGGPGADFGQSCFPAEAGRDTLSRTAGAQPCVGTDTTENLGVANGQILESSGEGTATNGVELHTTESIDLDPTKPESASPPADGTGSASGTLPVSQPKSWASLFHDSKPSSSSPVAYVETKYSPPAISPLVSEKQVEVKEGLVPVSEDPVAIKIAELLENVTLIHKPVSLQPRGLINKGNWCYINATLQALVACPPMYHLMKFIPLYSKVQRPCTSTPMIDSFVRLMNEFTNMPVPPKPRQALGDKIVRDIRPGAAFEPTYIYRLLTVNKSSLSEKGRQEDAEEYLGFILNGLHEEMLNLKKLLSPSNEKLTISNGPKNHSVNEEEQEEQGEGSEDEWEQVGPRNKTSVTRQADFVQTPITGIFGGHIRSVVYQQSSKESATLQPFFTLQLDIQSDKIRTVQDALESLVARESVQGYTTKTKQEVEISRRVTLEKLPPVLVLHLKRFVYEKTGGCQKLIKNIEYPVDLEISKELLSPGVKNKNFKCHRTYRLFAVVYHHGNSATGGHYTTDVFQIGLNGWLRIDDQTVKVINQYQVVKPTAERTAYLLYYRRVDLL
OTUD3 inh = human OTUD3 deubiquitinase inhibition. purified OTUD3, Ub-rhodamine fluorescence, 2 h. actives 0.7% (n = 47,000). Q5T2D3. inhibition, % at 25 µM
USP17 block = inhibitors of human USP17 deubiquitinase; AID 1645855; inhibition, % at 50 µM; A8MUK1; purified USP17, Ub-rhodamine cleavage fluorescence, 3 h; actives 6.5% (n = 47,000)
USP8 block = inhibitors of human USP8 deubiquitinase | purified USP8, Ub-rhodamine cleavage fluorescence, 30 min | inhibition, % at 20 µM | actives 4.2% (n = 47,000)
USP30 block = human USP30 deubiquitinase inhibition. actives 5.3% (n = 47,000). AID 1645860. Q70CQ3. inhibition, % at 25 µM. purified USP30, Ub-rhodamine cleavage fluorescence
Hits are given with their value; – = inactive; · = not tested or not shown. No stated cut-off is given here; in the data, active means inhibition above about 30%; inactive means the rest.

SMILES | USP28 inh | USP10 block | OTUD3 inh | USP17 block | USP8 block | USP30 block
O=C(Nc1ccc(F)cc1)c1cc(N2CCN(Cc3ccccc3)CC2)nc2ccccc12 | – | – | – | – | – | –
O=C1CC(c2ccco2)Cc2nc(NCc3ccco3)ncc21 (centres undefined) | – | – | – | 34 | – | –
Cc1ccc(C(=O)c2cn(CC(=O)Nc3ccc(F)c(F)c3)c3ccc(F)cc3c2=O)cc1 | – | – | – | – | – | –
COc1ccc(CCN(C)C(=O)COc2ncnc3ccccc23)cc1OC | – | – | – | · | – | 32
CC1CCN(c2ccc3nnc(CCC(=O)N4CCCC4)n3n2)CC1 | – | – | – | – | – | –
Cc1cc(-c2cnc(N3CCSCC3)nc2-c2ccoc2)on1 | 41 | – | – | – | – | –
O=C(/C=C/c1ccccc1)Nc1cc(S(=O)(=O)Nc2cccc(Cl)c2)ccc1Cl | – | – | – | – | – | –
C[C@@H](C(=O)Nc1ccc2c(c1)OCO2)n1c(=O)[nH]c2ccccc2c1=O | – | – | – | – | 85 | –
O=C(Nc1ccc(N2CCN(Cc3ccc(F)cc3)C2=O)nc1)C1CCC1 | 38 | – | – | 60 | – | 63
CCC1Oc2ccccc2C(=O)N(Cc2ccccc2Cl)C1=O (centres undefined) | – | – | – | – | – | –
COc1ccccc1-c1ccc(SCC(=O)Nc2ccc3c(c2)OCCO3)nn1 | 80 | – | – | – | – | 40
Cc1ccc(N2CC(C(=O)Nc3cccc(-c4noc(C)n4)c3)CC2=O)cc1 (centres undefined) | – | – | – | – | 40 | –
CCn1c(=O)c(CCC(=O)Nc2ccc(C(C)=O)cc2)nc2c(C)nn(-c3ccccc3)c21 | – | – | – | – | – | –
CCN1CCN(CCCN2C(=O)C3C(C(=O)Nc4ccc(C(C)C)cc4)C4C=CC3(O4)C2C(=O)NC2CCCCC2)CC1 (centres undefined) | – | – | – | – | – | –
Cc1ccc(-c2c(C)nn3c(NC4CCCCC4)cc(C)nc23)cc1 | – | – | – | – | – | –
Cc1cccc(-n2nnc3c(=O)n(CC(=O)Nc4ccc5c(c4)OCCO5)cnc32)c1 | – | – | – | – | – | –
CN1CCCc2cc(C(CNC(=O)c3ccccc3)N3CCCCC3)ccc21 (centres undefined) | – | – | – | – | – | –
CCOC(=O)c1ccc(NC(=O)COc2cccc3c2CCN(Cc2cccnc2)C3=O)cc1 | 31.8 | – | – | – | – | –
Cc1c(-c2noc(-c3cccnc3)n2)nnn1-c1ccccc1 | – | – | – | – | – | –
O=C(CN1C=NC2=NS(=O)(=O)c3ccccc3N21)Nc1cc(F)ccc1F | – | – | – | 76 | – | –
Cn1c(=O)c2c(nc3n(-c4ccccc4F)c(-c4ccccc4)cn23)n(C)c1=O | – | – | – | 39 | – | 72
COc1ccc([N+](=O)[O-])cc1NC(=O)COC(=O)C1CCCN1S(=O)(=O)c1ccc(Cl)cc1 (centres undefined) | – | – | – | – | – | 34.6
COC(=O)c1ccc(CSc2nc(-c3ccc(OC)cc3)nc3c2c(=O)n(C)c(=O)n3C)o1 | – | – | – | – | – | –
COc1cccc(N2CCN(c3ccc4nnc(CCC(=O)NC5CCCC5)n4n3)CC2)c1 | – | – | – | – | 65.4 | –
N#Cc1ccc(NC(=O)Nc2cccn(Cc3ccc(F)cc3)c2=O)cc1 | 84 | 37 | – | 93 | 95 | –
SMILES | USP28 inh | USP10 block | OTUD3 inh | USP17 block | USP8 block | USP30 block
CC(c1ccccc1)c1nc(-c2ccc(=O)[nH]c2)no1 (centres undefined) | 60.9 | – | – | – | – | –
CN1CCN(Cc2nc(-c3ccc(N4CCCCC4)nc3)no2)CC1 | – | – | – | – | – | 33
CCn1c(=O)c(N2CCC(NC(=O)Nc3cc(C)cc(C)c3)CC2)nc2cccnc21 | – | – | – | – | – | –
COc1cc(NC(=O)CSc2cc(=O)n(C)c3cc(Cl)ccc23)cc(OC)c1OC | – | – | – | – | – | –
COc1ccc(-c2ccnc(SCC(=O)Nc3cccc(Cl)c3Cl)n2)cc1 | – | – | – | – | – | –
O=C(C1CCOC1)N1CCC2(CC1)CN(c1ncccn1)c1ccccc12 (centres undefined) | – | – | – | – | – | –
CCC(C(=O)Nc1ccc(C)cc1C)n1c(C)nc2onc(C)c2c1=O (centres undefined) | – | – | – | 31 | – | 38
C[C@]12C(=O)N(CCc3ccccc3F)CC(=O)N1CCc1c2[nH]c2ccccc12 | – | – | – | – | – | –
COc1ccccc1N(Cc1nc2nc(C)cc(=O)n2[nH]1)S(=O)(=O)c1ccc(C)cc1 | – | – | – | – | – | –
NCC(=O)N1CCC2(CC1)C(=O)NCN2C(=O)Cc1cccc(Cl)c1 | – | – | – | – | – | –
O=C1CCSc2ccc(S(=O)(=O)Nc3ccc(F)cc3)cc2N1 | – | – | – | – | – | –
COc1ccccc1CN(Cc1cc2ccc(C)cc2[nH]c1=O)C(=O)Nc1ccccc1OC | – | – | – | – | – | –
Cc1ccc(F)cc1NC(=O)Cc1nnc(-c2ccc3ncccc3c2)o1 | – | – | – | – | 55.8 | –
O=c1sc2ccccc2c(=O)n1Cc1cccc(C(F)(F)F)c1 | 83 | – | – | – | – | –
CS(=O)(=O)N1CCCc2cc(C(=O)Nc3ccc(Oc4ccccc4)cc3)ccc21 | 54 | – | – | – | – | –
O=C(CCc1nc2ccccc2s1)Nc1ccc(F)c(Cl)c1 | – | – | – | – | – | –
Cc1c(Cc2ccccc2)c(=O)oc2cc(OCc3nn[nH]n3)ccc12 | 44 | – | – | 36 | – | 38
COc1ccc(NC(=O)Cn2c(=O)n(CC(=O)NCc3ccc(C)cc3)c(=O)c3sccc32)cc1OC | 70 | – | 32 | 71 | – | 75
COc1ccccc1CNc1nc(-c2nnc(-c3ccccc3)o2)nc2ccccc12 | – | – | – | 38 | 36 | 44
O=C(Cn1cnnn1)N1CCCC1c1nc2ccccc2s1 (centres undefined) | – | – | – | – | – | –
CCCCCC(=O)N1c2ccccc2NC2=C(C(=O)CC(c3ccco3)C2)C1c1cc(OC)c(OC)c(OC)c1 (centres undefined) | – | – | – | 34 | – | –
COc1ccc(S(=O)(=O)c2c(C(=O)N3CCC(C)CC3)cnc3ccc(F)cc23)cc1 | – | – | – | – | – | –
COc1ccc(C)cc1NC(=O)C(=O)NCC(c1cccnc1)N1CCc2ccccc2C1 (centres undefined) | – | – | – | – | – | –
CCCCN1CC(C(=O)Nc2ccc(C(=O)Nc3ccc(F)c(Cl)c3)cc2)CC1=O (centres undefined) | – | – | – | 52.0 | – | –
COc1cccc(CNC(=O)c2ccc3c(=O)nc4c(-c5cccc(C)c5)n[nH]n4c3c2)c1 | – | – | – | – | 43.1 | –
O=c1[nH]c(C2CCN(S(=O)(=O)c3ccc(S(=O)(=O)N4CCOCC4)cc3)CC2)nc2c1nnn2Cc1ccc(F)cc1 | – | 45.3 | – | – | 89.5 | –
N#Cc1cccc(CN2CCC3(CC2)Cc2ccccc2CNC3=O)c1 | – | – | – | – | – | –
CC(C)CCN1C(=O)C2C(C(=O)Nc3ccc(Oc4ccccc4)cc3)C3C=CC2(O3)C1C(=O)NC1CCCCC1 (centres undefined) | – | – | 30.1 | · | 30.5 | 62.6
CCn1cc2c(n1)c(=O)n(Cc1ccccc1)c(=O)n2CC(=O)Nc1ccc(C(C)C)cc1 | – | – | – | 40.2 | 71.2 | –
